KB-V1 MDR tox = kills drug-selected multidrug resistant KB-V1 cells; KB-V1 MDR cells viability, CellTiter-Glo, 72 h; Potency, µM (doses to about 46.1 µM), most hits filed as cytotoxic; hit rate 3.4% among 400,000; further: on the % scale 0 is the no-effect control and ±100 the full control effect; nearly all actives have a fitted effect of over 60% in size
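Drug-selected KB-V1 cells, grown in DMEM lacking phenol red with 10% FBS, receive compound titrations; after three days at 37 degrees C, surviving cell ATP is quantified by CellTiter-Glo luminescence and responses normalized and curve-fitted.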
TSG101-PTAP inh = blocks PTAP/TSG101 interaction to inhibit HIV-1 budding | 340,000 tested, under 10 active | Potency, µM (doses to about 115 µM), inactives show top-dose activity change, negative = inhibition, hits mostly inhibitors | AID 493005 | Fluorescence polarization, FITC-PTAP peptide / Tsg101 binding; active means well fitted inhibition curve with a large enough effect in the main read-out, with a control signal flat, not every such curve was filed as active; inconclusive means small, poorly fitted or top-dose-only effect, or effect the other way, or a change in a side signal; inactive means no such curve, though single readings can be large or run the other way; further: % of control where 0% means no effect
Target sequence (Q99816 whole entry, looked up): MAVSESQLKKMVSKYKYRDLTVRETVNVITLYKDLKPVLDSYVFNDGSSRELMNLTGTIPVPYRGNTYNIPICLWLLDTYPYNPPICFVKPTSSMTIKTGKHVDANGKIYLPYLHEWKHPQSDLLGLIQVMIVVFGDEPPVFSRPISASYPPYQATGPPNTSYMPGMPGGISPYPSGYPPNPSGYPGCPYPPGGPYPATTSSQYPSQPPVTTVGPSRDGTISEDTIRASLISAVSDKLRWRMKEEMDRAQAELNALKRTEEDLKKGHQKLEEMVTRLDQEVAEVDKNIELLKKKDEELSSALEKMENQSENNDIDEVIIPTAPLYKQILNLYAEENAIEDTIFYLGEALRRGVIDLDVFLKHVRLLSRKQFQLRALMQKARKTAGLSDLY
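Fluorescence anisotropy tracks displacement of a FITC-tagged PTAP peptide (50 nM) from the Tsg101 binding domain (10 uM), following a 20 min room-temperature incubation at pH 7.5.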
SW480 rereplic = inducers of DNA re-replication in SW480 colon cancer cells. SW480 DNA re-replication, Hoechst DNA content imaging, 48 h. hit rate 1.8% among 340,000. Potency, µM (titrated, usually from 46.1 µM), without a hit: at the highest dose re-replication activation, hits mostly activators; further: % of control where 0% means no effect; nearly all actives have a fitted effect of over 55% in size
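Compounds, transferred as 23 nL by pin tool, were incubated with cells for 48 hr; DNA content per nucleus was then quantified by Hoechst staining and fluorescence plate imaging.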
RGS4 inhibitor = inhibitors of human regulator of G protein signaling 4. hit rate 0.039% among 390,000. Transcreener GDP fluorescence polarization, RGS4-accelerated GTP hydrolysis. P49798. Potency, µM (titrated, usually from 114 µM), for the others: top-dose activity change, negative = inhibition, usual class: inhibitors. AID 504845; further: on the % scale 0 is the no-effect control and ±100 the full control effect; nearly all actives have a fitted effect of over 75% in size
Target sequence (P49798 whole entry, looked up): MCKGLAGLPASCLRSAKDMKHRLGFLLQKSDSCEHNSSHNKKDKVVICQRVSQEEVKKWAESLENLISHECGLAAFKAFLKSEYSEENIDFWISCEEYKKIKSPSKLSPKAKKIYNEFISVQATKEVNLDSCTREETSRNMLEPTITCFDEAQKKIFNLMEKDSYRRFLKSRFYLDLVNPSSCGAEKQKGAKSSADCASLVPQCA
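MLSMR compounds (23 nl, pin-transferred) preincubated 10 min at room temperature with a 500nM (2x) first reagent, then RGS4 at 900nM (2x) plus Transcreener GDP mix added; fluorescence polarization (620/688 nm) read before and after 90 min at 30 °C.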
MCF10A rerep = inducers of DNA re-replication in MCF 10A breast cells. Potency, µM (titrated, usually from 46.1 µM), for inactives: at the top dose activity, positive = re-replication, usual class: activators. AID 624296. hit rate 2.9% among 350,000. MCF 10A DNA re-replication, Hoechst nuclear intensity, 48 h; further: % of control where 0% means no effect; nearly all actives have a fitted effect of over 50% in size
KB-3-1 tox = KB-3-1 parental cell cytotoxicity; KB-3-1 viability, CellTiter-Glo ATP luminescence, 72 h; Potency, µM (titrated, usually from 46.1 µM), hits mostly cytotoxic; hit rate 1.4% among 400,000; AID 1347075; further: on the % scale 0 is the no-effect control and ±100 the full control effect; nearly all actives have a fitted effect of over 60% in size
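KB-3-1 cells, DMEM (no phenol red) + 10% FBS; compound by pin transfer, 72 h, 37 °C. Readout: CellTiter-Glo luminescence after 10 min. Data normalized, curve-fitted.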
Active calls of the source: *; i = inactive; ? = inconclusive; nt = no result given; ! = not active in a repeat; [ ] = dose if it differs, or a comment. Only some compounds are listed: those with a hit (about 6.6% of all), similar ones and a draw of the others. Unless noted, the call rests on the fitted dose curve; in most records, active means well fitted curve in the direction sought with a large enough effect; inconclusive means small, poorly fitted or top-dose-only effect, or another doubt; inactive means no such curve, though single readings can be large; an effect the other way counts as inactive or inconclusive. Potency means the concentration at half of the fitted maximal effect.

SMILES	KB-V1 MDR tox	TSG101-PTAP inh	SW480 rereplic	RGS4 inhibitor	MCF10A rerep	KB-3-1 tox
CN1CCc2c(sc3c2C(=O)NC(c2ccc(-c4ccc(Cl)cc4)o2)N3)C1 (stereo unspecified)	i	1%	?	-35%	23µM*	i
O=C(O)COc1ccc(/C=N/NC(=O)COc2nsnc2N2CCOCC2)cc1	i	-1%	-1%	20%[11.4 µM]	-5%	i
CCOC(=O)Cn1nc(NC(=O)c2ccc(C(=O)OC)cc2)cc1C	i	-1%	-10%	11%	?	i
N#Cc1c(-c2ccccc2)cc(-c2ccc3c(c2)OCO3)[nH]c1=O	?	0%	18µM*	8%	?	i
O=S(=O)(c1ccc(Cl)nc1)N(Cc1ccccc1)Cc1ccccc1	18µM*	0%	-44%	-20%	?	i
COc1cc(-c2noc(C)c2C#Cc2ccccn2)cc(OC)c1OC	1.3µM*!	-8%	3.7µM*	-6%	?	0.58µM*!
c1ccc2c(c1)OCCOCCOCCOCCOc1ccccc1OCCOCCOCCO2	3.7µM*	-4%	?	1%	3%	26µM*
CCOC(=O)C1(S(=O)(=O)c2ccccc2)CCN(Cc2ccc(Cl)cc2)CC1	10µM*	0%	6%	-11%	6%	?
CCC1(C)N=C(c2ccc3c(c2)OCO3)CC(c2ccccc2O)N1 (stereo unspecified)	i	-3%	15µM*	-13%	7.3µM*	i
O=C(CN(c1cccc(C(F)(F)F)c1)S(=O)(=O)c1ccc(Cl)c([N+](=O)[O-])c1)NCc1ccc(F)cc1	i	-5%	?	-5%	2.9µM*	?
NS(=O)(=O)c1ccc(NC(=O)CSc2n[nH]c(=O)n2Cc2ccccc2)cc1	i	-7%	-1%	-5%	-4%	i
CCN1CCc2c(sc(NC(=O)c3cc4ccccc4cc3OC)c2C(N)=O)C1	i	6%	12µM*	-31%	18µM*	?
CCN(C(=O)c1cc2c(=O)oc3ccccc3c2s1)c1ccc(C)c(C)c1	i	nt	nt	26%	nt	i
Cc1cc(C)c(NC(=O)c2cccc3c2C(=O)N(C2CCCCC2)C3)c(C)c1	?	4%	-7%	21%	?	21µM*
O=C(NC1CCCC1)c1cc2nc(-c3ccccc3)cc(-c3ccccc3)n2n1	i	1%	-3%	6%	?	i
CC1CCN(S(=O)(=O)CCNC(=O)c2ccccc2)CC1	13µM*	-3%	-4%	-1%	8%	i
CCOc1ccc(-n2c(C)nc3cc(C(=O)NCc4ccc5c(c4)OCO5)ccc32)cc1	13µM*	0%	2%	-33%	18%	?
CC(C)OC(=O)c1nnn(-c2nonc2N)c1CN1CCc2ccccc2C1	6.5µM*	-5%	5%	2%	9%	i
CCc1cccc(C)c1NC(=O)CN(C)Cc1ccccc1F	21µM*	-4%	0%	11%	17%	?
COc1ccc(NC(=O)CC2C(=O)N(c3cccc(OC)c3)C(=O)N2CCC2=CCCCC2)cc1 (stereo unspecified)	i	nt	nt	2%	nt	?
CC(=O)Oc1c(I)cc(I)cc1C(=O)Nc1ccc(Cl)cc1	16µM*	2%	?	-4%	7.3µM*	23µM*
COc1ccc(-c2ccc3c(c2)O[C@H](CN(C)C(=O)Nc2ccccc2F)[C@@H](C)CN([C@H](C)CO)S3(=O)=O)cc1	12µM*	nt	nt	nt	nt	?
Cc1ccc(C(NC(=O)NC(C)c2ccccc2)C(Cl)(Cl)Cl)cc1F (stereo unspecified)	21µM*	-4%	?	21%	15µM*	?
Fc1ccc(-c2nc(-c3cccs3)c(-c3cccs3)[nH]2)cc1	nt	nt	nt	8%	nt	nt
CCCCOc1ccc(C(=O)Nc2ccc(CN3CCOCC3)cc2)cc1	i	-1%	?	-24%	?	i
SMILES	KB-V1 MDR tox	TSG101-PTAP inh	SW480 rereplic	RGS4 inhibitor	MCF10A rerep	KB-3-1 tox
COCCNc1cc(N2CCN(C3CCCCC3)CC2)c2noc3c2c1C(=O)c1ccccc1-3	i	nt	nt	-13%	nt	i
Cc1ccc(C2CC2c2n[nH]c(=S)n2-c2ccc(C)cc2)cc1 (stereo unspecified)	i	-6%	25%	?	?	i
COc1ccc(C(=O)Nc2ccc3oc(-c4ccc5ccccc5c4)nc3c2)cc1Br	nt	nt	nt	-21%	nt	nt
O=C(N/N=C/c1sc(N2CCOCC2)nc1-c1ccccc1)c1cccc(S(=O)(=O)N2CCOCC2)c1	i	?	21µM*	-11%	?	4.1µM*
O=C(CSc1nc(=O)[nH]c2c1CCCC2)Nc1ccccc1C(F)(F)F	nt	nt	nt	-5%	nt	nt
O=C(CSc1nnc(-c2ccccc2)n1-c1ccccc1)c1cccs1	21µM*	1%	0%	-19%	?	i
Cc1[nH]c2ccccc2c1CN1CCN(c2ccccn2)CC1	i	1%	103%	-11%	3%	i
COc1ccc(/C=c2\s/c(=C/C(=O)c3ccc(C)cc3)[nH]c2=O)cc1OC	i	?	23%	-3%	13µM*	i
Cc1ccc(N2C(=O)CSC23C(=O)Nc2ccccc23)cc1F (stereo unspecified)	i	nt	nt	14%	nt	i
Cc1ccc(-c2nnc(N3CCN(C(=O)CN4CCOCC4)CC3)c3ccccc23)cc1	13µM*	-3%	1%	6%	8%	i
O=C(N/N=C/c1ccc(N2CCOCC2)cc1)c1cccs1	i	-6%	6.5µM*	-8%	3%	i
Cc1ccc(-n2nc3c(=O)n(C(C)C(=O)NCc4ccc(OC(C)C)cc4)nc(C)c3c2C)cc1 (stereo unspecified)	nt	nt	nt	-6%	nt	nt
COc1ccc(Br)cc1CNC(=O)CN1C(=O)c2cccnc2Oc2ccc(C)cc21	i	nt	nt	-44%	nt	i
COc1ccc(Oc2nc(-c3ccccn3)nc3ccccc23)cc1	?	-2%	?	-16%	2%	?
Cc1cc(N2CCN(C(=O)c3ccco3)CC2)n2nc(-c3cccc(F)c3)cc2n1	i	-6%	?	-27%	23µM*	i
Cc1ccc(NC(=O)NNS(=O)(=O)c2ccc(Br)cc2)cc1	i	-15%	-2%	33%	-1%	i
Cc1cc(=O)n2nc(N3CCC(C(=O)Nc4ccc(Br)c(C)c4)CC3)sc2n1	i	nt	nt	-8%	nt	i

Bioassay records: PubChem, National Center for Advancing Translational Sciences (NCATS)
